# MEKK3 PB1 HTS: modulators of MEKK3-MEK5 PB1 binding, primary screen, biochemical, wildtype MEKK3, multiplex bead flow cytometry, Alexa488-MEK5; hit rate 1.4% among 290,000; AID 1529, 2009; bead-based flow cytometry, Alexa488-MEK5 binding to MEKK3; actives lie on both sides; 0 = blocked by unlabeled MEK5, 100 = vehicle; Mitogen-activated protein kinase kinase kinase 3 (Homo sapiens), Q99759; binding response (% of control), % at 10 µM;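 active = binding response more than 3 SD above or below the average of its plate-row segment, actives on both sides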;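 note: Alexa488 bead fluorescence after subtracting the streptavidin-only scavenger bead signal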
# Arbovirus inh: antivirals against arbovirus infection, primary screen, cell-based, full library, 10K replicate subset. arbovirus infection cell-based antiviral screen. inhibition, % at 10 µM. hit rate 0.37% among 200,000. AID 1251, 2008; in the data active = inhibition above about 30%
# MEKK2mut PB1 HTS: MEK5 binding signal on mutant MEKK2 PB1, primary screen, biochemical, multiplex bead flow cytometry, Alexa488-MEK5; Alexa488-MEK5 binding to MEKK2 mutant; percent response, % at 10 µM; hit rate 0.35% among 290,000; AID 1530, 2009; in the data active = percent response above about 24%, passing the limit was not always enough
# MEKK2wt PB1 HTS: modulators of MEK5 binding to wildtype MEKK2, primary screen, biochemical, multiplex bead flow cytometry, Alexa488-MEK5 | Mitogen-activated protein kinase kinase kinase 2 (Homo sapiens), Q9Y2U5 | Alexa488-MEK5 binding to MEKK2 WT; actives lie on both sides | binding response (% of control), % at 10 µM | hit rate 1.1% among 290,000 | AID 1531, 2009; in the data active = binding response below about 67% or above about 130%
# Pf gamet viab: late stage P. falciparum gametocyte viability inhibitors, primary screen, ATP luminescence, HTS; P. falciparum stage V gametocytes, 24 h; hit rate 0.065% among 150,000; inhibition, % at 10.9 µM; AID 743093, 2013;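 active = inhibition above the mean plus 3 SD of compounds within the control limits, set per campaign, cut at about 38% in these data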;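 note: 0% = DMSO wells and 100% = medium only without gametocytes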
# MEKK2wt confirm: modulators of MEK5 binding to wildtype MEKK2, confirmation, biochemical, single concentration, multiplex bead flow cytometry | Alexa488-MEK5 binding to MEKK2 WT; actives lie on both sides | shares compounds with MEKK3 PB1 HTS | hit rate 2.4% among 5,900 | AID 1892, 2009 | binding response (% of control), % at 10 µM; in the data active = binding response below about 16% or above about 210%; inactive = in between
# MEKK2mut-MEK5: mutant MEKK2 PB1-MEK5 binding signal retest – biochemical, single concentration, multiplex bead flow cytometry, confirmation | shares compounds with MEKK3 PB1 HTS | Alexa488-MEK5 binding to MEKK2 mutant | percent response, % at 10 µM | hit rate 2% among 5,900 | AID 1893, 2009; in the data active = percent response mostly above about 71%, no sharp cut-off; inactive = mostly below about 38%;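 note: higher means compound restores mutant binding toward wildtype level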
# MEKK3-MEK5 inh: MEKK3 wild-type PB1 binding to MEK5, inhibitors, confirmation, biochemical, bead multiplex flow cytometry, single concentration, wildtype; shares compounds with MEKK3 PB1 HTS; Alexa488-MEK5 binding to MEKK3; hits give low values; binding response (% of control), % at 10 µM; hit rate 1.8% among 5,900;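 active = binding response below 72% of control, or above a set upper limit, though filed actives all read lower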;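 note: 100% = DMSO only wells and 0% = binding blocked by excess unlabeled MEK5; lower values mean stronger disruption of MEK5 binding to MEKK3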
# The depositor's hits bear a star; x = no result shown; [ ] = dose if it differs, or a comment. A selection: hits, their analogues and other compounds. The true share with any hit is near 2.4%.
SMILES,MEKK3 PB1 HTS,Arbovirus inh,MEKK2mut PB1 HTS,MEKK2wt PB1 HTS,Pf gamet viab,MEKK2wt confirm,MEKK2mut-MEK5,MEKK3-MEK5 inh
Cc1c(C)[n+](=O)c(-c2cccs2)c(C)n1[O-],1.0*[inhibitor],-6,-9,0.0*[inhibitor],9,98,-6,103
Cc1ccc(C(=O)O/N=C(\N)c2ccc(Br)cc2)cc1C,2.0*[inhibitor],-2,-15,1.0*[inhibitor],x,102,6,102
CC(C)OCCCN1CN(S(=O)(=O)c2ccccc2)c2nc3ccccc3nc21,6.0*[inhibitor],5,-66,11*[inhibitor],x,107,2,104
O=S(=O)(NCc1ccccc1)c1ccc(Br)c2nsnc12,125,x,23,112,-15,x,x,x
O=c1c(Cl)c(N2CCCCC2)cnn1-c1nc2ccccc2[nH]1,99,-12,0,98,-8,x,x,x
Cc1cccc(C)c1NC(=O)COC(=O)c1ccc(N2CCCC2)c([N+](=O)[O-])c1,100,5,-1,100,-4,x,x,x
C=CCSc1nnc(CNC(=O)c2ccccc2C)n1C(C)C,140*,6,4,121,21,101,-3,96
O=S1(=O)CC(O)C(NCc2ccco2)C1 (centres undefined),75*[inhibitor],5,-4,81,-8,102,3,106
Cc1ccc(C(=O)NCC(=O)OC(C)C(=O)Nc2ccc(N(C)C)cc2)s1 (centres undefined),49*[inhibitor],-3,-15,50,10,113,10,108
COc1ccc(N2CCN(C(=O)c3oc4ccccc4c3NC(=O)CCc3cc(OC)no3)CC2)cc1,101,x,0,97,x,x,x,x
COc1cc(C)ccc1Oc1ncnc(N)c1[N+](=O)[O-],102,x,6,108,x,x,x,x
CC(C)(C)Nc1nc(Oc2ccc(=O)[nH]n2)nc(N2CCOCC2)n1,75*[inhibitor],0,-2,88,-8,104,0,101
Cn1nc(-c2ccc(Cl)cc2)c2cc(C(=O)NCCCN3CCOCC3)sc21,112,-12,13,154*,x,140,19,104
CCOc1ccccc1NC(=O)CC1SC(=N)N(c2ccccc2)C1=O (centres undefined),139*,4,0,112,x,107,6,108
CC12CC(c3ccccc3O1)C(C(=O)NCc1ccccc1)C(=O)N2 (centres undefined),81*[inhibitor],3,-6,87,x,82,-10,87
COc1cccc(C2=CC(c3cc(OC)ccc3OC)n3nnnc3N2)c1 (centres undefined),x,-6,x,x,x,x,x,x
CC(C)OCCCNC(=O)CCC(=O)NNc1nc2ccccc2c2nc(-c3ccccc3)nn12,91,-4,-4,92,-6,x,x,x
COc1ccccc1NC(=O)CN1CCN(CC(=O)Nc2ccc(C)c(F)c2)CC1,102,x,3,106,x,x,x,x
Fc1ccc(NC(=S)NC2CCN(Cc3ccccc3)CC2)cc1,102,11,2,108,-9,x,x,x
CC(C)(C)OC(=O)C[C@H]1C/C=C\C[C@@H](CC(=O)NCCO)C(=O)NCCOC1=O,x,x,x,x,15,x,x,x
Cc1cc2nnc(SCC(=O)Nc3cc(S(=O)(=O)N4CCOCC4)ccc3Cl)n2c2ccccc12,112,6,3,103,x,x,x,x
CC(=O)N1N=C(c2ccccc2)CC1c1ccc2c(c1)OCO2 (centres undefined),100,x,-1,101,x,x,x,x
Cc1ccc(NC(=O)CSc2nc3nc(C)cc(C)c3c(=O)[nH]2)cc1,0.0*[inhibitor],0,-42,-1.0*[inhibitor],x,108,5,107
N#CC(C(=O)c1ccccc1)=C1SCCS1,101,x,2,102,-54,x,x,x

# Screening data deposited in PubChem by several laboratories.
